Composite z-score and z-score data for 13 molecules are collected here from PubChem BioAssay.

Calls of active or inactive are those of the source.

The subject of test [1] is Plasmodium falciparum Sir2 (PF13_0152, Sir2A). In words: pfSir2 binders on small-molecule microarrays, primary screen, biochemical, small-molecule microarray, 635 nm fluorescence (AID 1098).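 Also: score merges spot fluorescence intensity with its signal-to-noise ratio.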 The following applies: small-molecule microarray binding, fluorescence 635 nm; higher = more signal.
Test [2] can be described thus: small-molecule microarray binders of probe aDKK1, primary screen, biochemical, biotinylated probe, 635/667 nm fluorescence (AID 1099).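 Also: score merges 667nm spot fluorescence with signal to noise across triplicate slides; reference of the scale not given here.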 The note with it: higher = more signal.
Test [3] can be described thus: small-molecule microarray binders of probe aCHRDL2, primary screen, biochemical, biotinylated probe, 635/667 nm fluorescence (AID 1100). The following applies: higher = more signal.
A short description of test [4]: splicing luciferase reporter signal modulators, primary screen, spliceosome inhibition project, cell-based, HEK293, splice +/- reporter (AID 1101).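 Also: HEK293 cells carrying a splicing-competent luciferase reporter gene; test concentration not given here.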 The following applies: luminescence, 24 h, higher = more signal, called active from +8 up or from −8 down. For orientation: Reporter assays use an easily measured gene product as a stand-in for the process of interest.
Test [5] deals with Fibroblast growth factor 10 (Homo sapiens) (UniProt O15520). Kind of test: FGF10 binders on small-molecule microarrays, primary screen, biochemical, small-molecule microarray, 635 nm fluorescence (AID 1102). The note with it: FGF10 binding, fluorescence 635 nm, higher = more signal.
Fibroblast growth factor 10 (Homo sapiens), sequence (O15520 whole entry, looked up): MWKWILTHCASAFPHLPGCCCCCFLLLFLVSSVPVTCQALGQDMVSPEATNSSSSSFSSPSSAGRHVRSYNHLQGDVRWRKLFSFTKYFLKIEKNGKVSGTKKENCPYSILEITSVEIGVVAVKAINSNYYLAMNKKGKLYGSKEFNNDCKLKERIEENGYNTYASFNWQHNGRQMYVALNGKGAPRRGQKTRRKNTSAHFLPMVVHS
The test system of test [6] is glycogen synthase kinase-3 (GSK3A per assay name; protocol says GSK3B). In words: GSK3 binders on small-molecule microarrays, primary screen, biochemical, small-molecule microarray, 635 nm fluorescence, GSK3A (AID 1103). Also: the record names both GSK3A and GSK3B. The following applies: small-molecule microarray binding, fluorescence 635 nm; higher = more signal.
Test [7] concerns the target Epidermal growth factor receptor (Homo sapiens) (UniProt P00533). In words: EGFR binders on small-molecule microarrays, primary screen, biochemical, small-molecule microarray, 635 nm fluorescence (AID 1104).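 Also: score merges 667 nm emission intensity with spot signal to noise over triplicate slides.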 The following applies: EGFR binding, higher = more signal.
Test [8] deals with Follistatin-related protein 3 (Homo sapiens) (UniProt O95633). Kind of test: FSTL3 binders on small-molecule microarrays, primary screen, biochemical, small-molecule microarray, 635 nm fluorescence (AID 1105).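 Also: score merges emission near 667 nm and signal to noise per printed spot across three slides.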 The note with it: FSTL3 binding, higher = more signal.
Follistatin-related protein 3 (Homo sapiens), sequence (O95633 whole entry, looked up): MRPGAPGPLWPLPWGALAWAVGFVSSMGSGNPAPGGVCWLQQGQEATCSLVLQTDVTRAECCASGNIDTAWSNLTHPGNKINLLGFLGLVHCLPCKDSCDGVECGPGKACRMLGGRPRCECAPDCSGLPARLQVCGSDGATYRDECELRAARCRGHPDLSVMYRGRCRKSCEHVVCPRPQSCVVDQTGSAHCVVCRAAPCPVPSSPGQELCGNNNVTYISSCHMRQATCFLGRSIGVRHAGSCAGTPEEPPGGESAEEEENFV
The target of test [9] is Dickkopf-related protein 1 (Homo sapiens) (UniProt O94907). In words: DKK1 binders on small-molecule microarrays, primary screen, biochemical, small-molecule microarray, 635 nm fluorescence scan (AID 1106).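 Also: score merges emission near 667 nm with signal to noise over three replicate slides.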 The note with it: DKK1 binding, higher = more signal.
Dickkopf-related protein 1 (Homo sapiens), sequence (O94907 whole entry, looked up): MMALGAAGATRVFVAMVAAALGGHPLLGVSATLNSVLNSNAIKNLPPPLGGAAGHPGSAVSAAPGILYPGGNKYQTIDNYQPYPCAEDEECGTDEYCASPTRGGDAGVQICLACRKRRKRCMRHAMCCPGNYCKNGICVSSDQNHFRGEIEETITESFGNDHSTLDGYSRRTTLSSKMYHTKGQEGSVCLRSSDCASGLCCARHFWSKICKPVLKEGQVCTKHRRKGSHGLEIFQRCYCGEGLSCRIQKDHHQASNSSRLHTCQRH
Test [10] concerns Inhibin beta A chain (activin A). In words: INHBA (activin A) binders on microarrays, primary screen, biochemical, small-molecule microarray, 635 nm fluorescence scan (AID 1107).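 Also: mouse activin A protein probed at 4.33 µg/mL on printed slides; score merges bound-protein fluorescence near 667 nm with spot signal-to-noise.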 The following applies: small-molecule microarray binding, higher = more signal.

Epidermal growth factor receptor (Homo sapiens), sequence (P00533 whole entry, looked up): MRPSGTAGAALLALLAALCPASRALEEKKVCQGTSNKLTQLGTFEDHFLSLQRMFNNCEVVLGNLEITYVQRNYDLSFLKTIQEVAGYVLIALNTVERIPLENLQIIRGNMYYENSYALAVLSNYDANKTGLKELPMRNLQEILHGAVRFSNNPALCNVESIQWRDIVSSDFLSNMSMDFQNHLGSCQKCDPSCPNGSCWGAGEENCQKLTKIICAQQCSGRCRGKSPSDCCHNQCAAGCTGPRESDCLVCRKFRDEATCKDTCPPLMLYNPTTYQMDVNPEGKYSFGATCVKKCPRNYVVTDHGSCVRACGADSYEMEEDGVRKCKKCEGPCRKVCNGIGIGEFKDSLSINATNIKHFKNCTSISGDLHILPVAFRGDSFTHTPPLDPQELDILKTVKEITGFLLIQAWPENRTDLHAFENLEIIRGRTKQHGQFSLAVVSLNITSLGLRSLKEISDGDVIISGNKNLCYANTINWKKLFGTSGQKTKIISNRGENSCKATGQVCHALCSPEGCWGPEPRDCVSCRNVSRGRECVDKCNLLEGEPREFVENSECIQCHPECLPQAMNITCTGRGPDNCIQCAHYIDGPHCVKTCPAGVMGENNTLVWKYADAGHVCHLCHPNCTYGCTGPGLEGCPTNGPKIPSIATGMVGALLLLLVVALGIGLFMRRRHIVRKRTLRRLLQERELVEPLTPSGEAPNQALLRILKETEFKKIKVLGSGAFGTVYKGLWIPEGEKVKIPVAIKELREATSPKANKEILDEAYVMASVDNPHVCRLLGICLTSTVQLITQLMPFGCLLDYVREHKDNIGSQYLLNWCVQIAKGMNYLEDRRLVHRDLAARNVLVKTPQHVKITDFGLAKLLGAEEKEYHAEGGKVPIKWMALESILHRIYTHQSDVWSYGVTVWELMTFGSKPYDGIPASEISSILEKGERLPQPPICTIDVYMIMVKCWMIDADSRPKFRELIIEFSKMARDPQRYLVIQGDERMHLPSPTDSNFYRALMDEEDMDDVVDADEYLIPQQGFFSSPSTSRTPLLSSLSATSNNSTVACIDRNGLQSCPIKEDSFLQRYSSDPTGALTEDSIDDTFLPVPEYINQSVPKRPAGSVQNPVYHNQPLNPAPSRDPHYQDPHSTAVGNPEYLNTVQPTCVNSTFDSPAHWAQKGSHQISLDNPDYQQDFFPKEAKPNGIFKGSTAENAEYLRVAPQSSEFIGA

Turning to `C=CC[C@]1(C(N)=O)N=C(c2ccc(OCCCO)cc2)O[C@H]1c1ccccc1`, the composite z-score in test [1] is 1.3; in test [2], 0.351; in test [3] it was 1.11; in test [5] it was -0.304; in [6], -0.195; in [7], -1.03. Also, the results for the composite z-score in test [8], in [9] and in [10] were -0.882, -0.539 and 1.08, respectively. Further, the z-score in test [4] was 0.27 (inactive).
As for `CC(=CC1CCCCC1)[C@@H](NC(=O)c1cccnc1)c1ccc(-c2ccccc2)cc1`, the composite z-score in test [1] is -0.178; in [2] it was -0.0066; in [3], 0.849; in [5] it was -0.599; in test [6], -1.11; in test [7] it was -0.419. Moreover, the composite z-score in test [8] was -0.195; in test [9], -0.44; in test [10], 0.679. Besides, the z-score in test [4] is 0.772 (inactive).
Regarding `COc1ccc([Si](C)(C)[C@@H]2[C@@H](CCO)O[C@]3(C(=O)N(Cc4cccc(N5CCOC5=O)c4)c4ccccc43)[C@H]2C)cc1`, the composite z-score in [1] is 0.75; in test [2], 0.644; in test [3], 0.246; in test [5], 0.415; in test [6] it was 0.67; in [7], 0.0548. The composite z-score in test [8] is 0.648; in test [9], 0.405; in test [10] it was 0.593. Moreover, the z-score in [4] is -0.871 (inactive).
For the molecule `COc1ccc(C(=O)Nc2cccc(CN3C(=O)[C@]4(O[C@H](CCn5cc(CCO)nn5)[C@@H]([Si](C)(C)c5ccc(OC)cc5)[C@@H]4C)c4ccccc43)c2)cc1`, the composite z-score amounted to 0.83 in [1]; 0.601 in [2]; 0.127 in test [3]; 0.17 in [5]; 0.495 in [6]; 0.529 in [7]. Also, the composite z-score in test [8] amounted to 1.01; in test [9] it was 0.201; in test [10] it was 1.55. Further, in test [4], the z-score was 2.05 (inactive).
For `O=C1C[C@@](C(=O)NCc2ccccc2)(c2ccc([N+](=O)[O-])cc2)[C@@H](c2ccc(CO)cc2)N1CC12CC3CC(CC(C3)C1)C2`, the composite z-score in [1] is 1.62; in [2], -0.387; in test [3], -0.371; in test [5], 1.06; in test [6], 1.13; in test [7] it was 0.385. For the same molecule, the composite z-score in test [8] was 0.837; in test [9], 0.0703; in test [10] it was 0.0162. In addition, the z-score in test [4] was -0.859 (inactive).
For `O=C1O[C@@H](c2ccccc2)[C@@H](c2ccccc2)N2[C@@H](c3ccc(OCCO)cc3)[C@]3(C(=O)Nc4ccc(C#CCCO)cc43)[C@@H](C(=O)NC[C@H](O)c3ccccc3)[C@H]12`, the composite z-score is 1.51 in [1]; 0.312 in test [2]; 0.333 in test [3]; 0.84 in [5]; 0.905 in test [6]; 0.94 in test [7]. Moreover, the composite z-score is 0.956 in test [8], 0.687 in test [9] and 0.73 in test [10]. The z-score in test [4] was -0.6 (inactive).
With `O=C1OCCC/C=C\[C@H]2OC34C=CCN(c5ccc6ccccc6c5)C(=O)[C@H]3N(CCCCCO)C(=O)[C@@H]4C12` (stereo not given in full), the composite z-score in test [1] is 0.227; in test [2] it was -0.319; in test [3], 0.364; in test [5], -0.862; in [6] it was -1.35; in test [7], -0.756. For the same molecule, the values for the composite z-score in test [8], in [9] and in [10] were -0.613, -0.974 and 0.633, respectively. Besides, the z-score in [4] is -0.447 (inactive).
As to `CC(C)CCC[C@@H](C)[C@H]1CC[C@@]2(C)C3=C(CC[C@]12C)[C@@]1(C)CC[C@H](OC(=O)c2ccc(C(F)(F)F)nc2)C(C)(C)C1CC3` (stereo not given in full), the composite z-score in test [1] is 0.22; in test [2], -0.514; in [3], -0.491; in test [5], 0.595; in [6], 0.714; in test [7], 0.471. The composite z-score in test [8] is 0.627; in [9] it was 0.418; in [10], -0.0544. The z-score in test [4] was -0.895 (inactive).
For the molecule `CC(C)CN1C(=O)[C@@]2(c3ccc([N+](=O)[O-])cc3)CC(=O)N(C3CCCCC3)[C@@H]2c2ccc(CO)cc21`, the composite z-score in [1] is 0.103; in test [2], -0.0495; in test [3] it was 0.867; in test [5] it was -0.935; in test [6], -1.27; in test [7] it was -1.31. Besides, the composite z-score was -1.21 in [8], -1.38 in test [9] and 0.294 in [10]. In addition, the z-score in test [4] is 0.256 (inactive).
As for `COc1ccc([Si](C)(C)[C@@H]2[C@@H](CCn3cc(CCO)nn3)O[C@]3(C(=O)N(Cc4cccc(N5C(=O)c6cccc7cccc5c67)c4)c4ccccc43)[C@H]2C)cc1`, the composite z-score in [1] was 0.686; in test [2], -0.212; in test [3], -0.197; in [5], 0.648; in [6], 0.433; in test [7], 0.0345. For the same molecule, the values for the composite z-score in test [8], in [9] and in test [10] were 0.922, 0.135 and 0.546, respectively. Besides, the z-score in [4] was -1.23 (inactive).
`O=C(O)[C@@]1(CCS(=O)(=O)c2ccccc2)N=C(c2ccc(OCCCO)cc2)O[C@H]1c1ccccc1`: the composite z-score in [1] was 0.729; in test [2], 0.737; in test [3], 0.905; in test [5], -0.678; in [6] it was -0.123; in [7], -0.264. Besides, the composite z-score in test [8] is 0.215; in [9], -1.05; in test [10], 0.658. The z-score in [4] is -0.123 (inactive).
Take `C=C(CCCC)/C(=C/C[C@@H](OC(C)=O)c1cccc(OCCO)c1)c1cnc2ccccc2c1`: the composite z-score is 0.462 in [1]; -0.14 in [2]; 0.0854 in [3]; 1 in test [5]; -0.518 in test [6]; 0.12 in test [7]. Also, the composite z-score in test [8] was 1.12; in test [9], 0.312; in [10], 1.58. The z-score in [4] is 1.17 (inactive).
`NC(=O)[C@@H]1[C@H]2C(=O)O[C@H](c3ccccc3)[C@H](c3ccccc3)N2[C@H](c2ccc(O)cc2)[C@@]12C(=O)Nc1ccc(C#CC3=CCCCC3)cc12`: the composite z-score in [1] is 0.735; in [2], -0.0562; in [3], -0.42; in [5], 0.676; in test [6], 0.439; in [7], -0.122. For the same molecule, the results for the composite z-score in [8], in [9] and in [10] were 0.31, -0.333 and 0.763, respectively. Further, the z-score in test [4] is -2.28 (inactive).
